Screening data as filed in PubChem.
In the library only some 27% were active in any assay of this set; here they are far more common.
CYP2C19 activ – cytochrome P450 2C19 (human) activation | AID 1025 | activation factor at 5 µM | recombinant CYP2C19, luciferin-H EGE luminescence; active compounds read high; 0 = fully inhibited enzyme, 1 = untreated enzyme | 96,000 tested, under 10 active;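 active means activation factor of at least 2 at 5 µM in the primary screen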;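 further: 0 = wells with 2.5 mM tranylcypromine and 1 = vehicle-only wells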
CYP2C9 act – CYP2C9 (human) activation; recombinant CYP2C9, luciferin-H conversion, luminescence; active compounds read high; factor 1 = untreated enzyme, 0 = blocked; P11712; 1.4% of 96,000 active; activation factor at 5 µM;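 active means activation factor of 2 or more for CYP2C9 at a 5 µM dose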;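 further: 0 = sulfaphenazole-blocked wells and 1 = vehicle-only wells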
Target sequence (P11712 whole entry, looked up): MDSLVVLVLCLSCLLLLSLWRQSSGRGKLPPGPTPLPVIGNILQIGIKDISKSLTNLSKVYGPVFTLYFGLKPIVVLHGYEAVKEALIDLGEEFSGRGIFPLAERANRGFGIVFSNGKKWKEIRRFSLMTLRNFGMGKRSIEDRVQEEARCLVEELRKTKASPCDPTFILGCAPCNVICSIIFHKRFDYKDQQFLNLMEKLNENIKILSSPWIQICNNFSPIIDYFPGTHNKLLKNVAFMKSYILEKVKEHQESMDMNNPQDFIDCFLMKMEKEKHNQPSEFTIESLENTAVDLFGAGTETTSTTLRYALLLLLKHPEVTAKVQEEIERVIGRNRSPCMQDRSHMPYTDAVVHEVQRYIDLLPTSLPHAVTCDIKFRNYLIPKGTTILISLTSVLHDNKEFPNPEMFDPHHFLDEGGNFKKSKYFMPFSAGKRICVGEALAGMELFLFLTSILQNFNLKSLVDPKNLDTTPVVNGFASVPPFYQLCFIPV
CYP2C9 inhib – human CYP2C9 inhibition. P11712. CYP2C9 Supersomes, luciferin-H conversion, luminescence. inhibition, % at 5 µM. 20% of 96,000 active. AID 777;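 active means blocking of liver enzyme CYP2C9 beyond about 50% at 5 µM, limit read from the data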
EphB4 ephrin blk – blocks human EphB4 binding to ephrin-B2. P54760. EphB4 LBD / TNYL-RAW-Alexa532 peptide, fluorescence polarization. inhibition, % at 7 µM. 0.15% of 97,000 active. AID 720;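 active means inhibition above the screen-wide mean inhibition plus 3 SD, cut at about 15% in these data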;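 further: 0% = DMSO wells and 100% = excess unlabeled TNYL-RAW peptide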
CYP2C19 inhib – inhibitors of human CYP2C19 | CYP2C19 Supersomes, luciferin-H EGE luminescence, 30 min | inhibition, % at 5 µM | 21% of 96,000 active;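 active means CYP2C19 inhibition above a set limit at 5 µM in the primary screen, cut at about 50% in these data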;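 further: plate controls were negative control wells for no effect and 2.5 mM tranylcypromine positive control for full effect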
Numbers without * were called inactive; / = no result shown.

SMILES	CYP2C19 activ	CYP2C9 act	CYP2C9 inhib	EphB4 ephrin blk	CYP2C19 inhib
CC1=C(C(=O)Nc2ccccc2)C(c2ccncc2)C(C#N)=C(SCC(=O)NC(C)C)N1 (stereo not given)	0.2	0.4	64.6*	-6.2	78.4*
Cc1ccc(NC(=O)CN(C)S(=O)(=O)c2cccc3nsnc23)cc1Cl	0.6	0.2	83.6*	-0.8	40.0
COc1ccc(C)cc1N(CC(=O)O)S(=O)(=O)c1ccc(C)cc1	0.9	1	0.6	-0.8	7.7
CCOc1ccccc1NC1c2ccccc2C(=O)N1c1cccnc1 (stereo not given)	0.5	0.9	5.3	1.8	52.1*
CCOC(=O)C1CCN(C(=O)c2oc3ccc(S(=O)(=O)N4CC(C)CC(C)C4)cc3c2C)CC1 (stereo not given)	0.7	0.7	34.6	6.0	34.6
CCC(=O)Nc1cccc(NC(=O)CSc2nnc(-c3ccc(NS(C)(=O)=O)cc3)n2CC)c1	0.6	0.5	54.2*	0.0	35.6
COC(=O)Cn1ncc2c3ccccc3n(Cc3ccccc3)c2c1=O	0.7	0.7	30.0	-6.6	33.7
Clc1ccc2nc(C3CCN(Cc4nnnn4C4CCCCC4)CC3)[nH]c2c1	/	/	/	0.5	/
N#Cc1cccc(C(c2nnnn2Cc2ccccc2)N2CCCC2)c1 (stereo not given)	0.4	0.8	22.8	-12.5	56.3*
COc1ccccc1N1CCN(C(=O)CCCC2=NS(=O)(=O)c3ccccc3N2)CC1	0.9	0.8	18.6	/	6.7
O=C(CCCC(=O)N1CCN(c2ccccc2F)CC1)N1CCN(c2ccccc2F)CC1	0.9	0.8	16.2	-4.0	7.7
Clc1c(-c2nnc3n2CCCCC3)sc2ccccc12	1	1.5	-51.6	/	4.8
O=C(Nc1cc2c3c(c1)C1CCCC1CN3CC1CCCC21)c1ccccc1 (stereo not given)	0.9	0.2	81.0*	13.3	8.0
CCCC(=O)n1nc(-c2ccco2)nc1N	0.9	1	3.7	3.3	14.5
Cc1ccc2cccc(SCC(=O)NCc3ccco3)c2n1	0.2	1.5	-50.9	/	81.8*
COc1ccccc1C1=Nn2c(nnc2C2CCCCC2)SC1	0.6	0.7	33.2	2.1	38.6
Cc1ccc(CN(C(=O)Cn2nnc3ccccc32)C(C(=O)NCc2ccco2)c2cccs2)cc1 (stereo not given)	0.3	0.6	40.1	14.4	72.8*
CCn1c(=O)c(C(=O)NCCc2ccccc2)c(O)c2ccccc21	0.5	0.8	19.9	0.0	50.1*
CCOC(=O)c1ccc(N2C(=O)CC(N3CCCC(C)C3)C2=O)cc1 (stereo not given)	1	1.1	-11.8	-2.0	2.2
Cc1c(C(=O)N2CCCc3ccccc32)oc2ccc(S(=O)(=O)N3CCOCC3)cc12	0	0.1	85.1*	-7.2	96.0*
Cc1nnc(SCC(=O)Nc2ccc(N3CCOCC3)cc2)n1-c1ccccc1	0.9	0.7	30.0	-4.8	9.4
O=S(=O)(NCc1ccc(Cl)cc1)c1cnc[nH]1	0.2	0	95.1*	-4.1	78.2*
Cc1nnc(NC(=O)COc2ccc3c(C)cc(=O)oc3c2)s1	0.7	0.3	73.4*	3.8	27.1
CCc1c(O)nc(SCC(=O)Nc2ccc(C)cc2)n(C2CCCCC2)c1=O	1	0.9	7.6	1.2	1.1
CCC(=O)c1cn(CC(=O)NCc2ccco2)c2ccccc12	0.8	1	-3.5	0.5	20.6
SMILES	CYP2C19 activ	CYP2C9 act	CYP2C9 inhib	EphB4 ephrin blk	CYP2C19 inhib
Cc1c(C(=O)NCc2ccccc2)oc2ccc(S(=O)(=O)N3CCCC3)cc12	1	0.7	32.7	-2.9	4.3
CCNC(=S)N(Cc1ccc(OC)cc1)C1CC(=O)N(c2ccc(OCC)cc2)C1=O (stereo not given)	0.8	0.8	20.3	-7.3	20.6
Cc1cccc(N2CN=c3s/c(=C\c4ccncc4)c(=O)n3C2)c1	0.4	0.7	31.1	3.2	59.1*
COc1ccc(-c2nc(C#N)c(NCc3ccc(C)cc3)o2)cc1OC	0.9	0.5	52.7*	-2.9	14.8
CC1(C)CC2(CCO1)N1CC3(C)CN2CC(C)(C1)C3O (stereo not given)	0.9	0.5	51.8*	-1.7	7.9
C=CCNC(NC(=O)c1ccccc1)(C(=O)OCC)C(F)(F)F (stereo not given)	0.4	0.8	20.4	-1.7	63.6*
Cc1cc(-n2nc(C)cc2C)nc(NS(=O)(=O)c2ccccc2Cl)n1	1	0.5	52.3*	4.0	0.5
COCCOC(=O)c1c(C)oc2ccc(O)c(CN3CCC(C)CC3)c12	0.5	0.8	15.4	/	50.9*
